# In PubChem BioAssay (NCATS):
# Results filed as inconclusive are left out. A call without a number means that no potency is given here. Calls of active or inactive are those of the source. The call rests on the fitted dose curve.
# Biological target: Estrogen receptor (Homo sapiens) (UniProt P03372)
# Assay: qHTS assay for small molecule agonists of estrogen receptor alpha signaling (AID 588514); further: nearly all actives have a fitted effect of over 70% in size
# Conditions: ER-alpha-UAS-bla HEK293, beta-lactamase ratio, 18 h; series mostly up to 76.8 µM
# Excerpt: NIH Chemical Genomics Center [NCGC]
# U.S. Environmental Protection Agency [EPA]
# National Institutes of Environmental Health Sciences [NIEHS]
# National Toxicology Program [NTP]
# Estrogen receptor alpha (ER-alpha) is an important member of nuclear hormone receptors. ER-alpha plays important role in breast cancer as well as in other women's health issues. The majority of breast cancers is estrogen receptor (ER) positive and depends on estrogen for growth. There is also growing concern for some of environmental chemicals which may contribute the increasing the incidence of breast cancer. Therefore, it is important to understand the effect of environmental chemicals in ER-alpha signaling pathway.
# NCGC Assay Protocol Summary
# Using a beta-lactamase reporter-gene under control of the ER response element, a cell-based assay [ER-alpha-UAS-bla GripTiteTM cell-Based Assay from Invitrogen] was used to measure ER-alpha signaling pathway in agonist mode. ER-alpha-UAS-bla-GripTite HEK 293 cells were used with assay medium containing 2% charcoal/dextran treated FBS, 0.1 mM NEAA and 1 mM sodium pyruvate. Cells were cultured in this assay medium overnight in the flasks before the assay. The assay was performed in clear bottom black Greiner 1536-well plates. 17-beta-estradiol was used as a positive control in the screen. Library compounds were measured for their ability to either stimulate the reporter gene activity. Compounds were screened in a titration series in 1536-well format. […] Data was normalized relative to 17-beta-estradiol control (20 nM, 100%), and DMSO only wells (basal, 0%). Concentration-response titration points for each compound were fitted to the Hill equation yielding concentrations of half-maximal stimulation (EC50) and maximal response (efficacy) values.
# qHTS protocol for ER-alpha beta-lactamase assay in agonist mode
# [Step] [Parameter] [Value] [Description]
# 1. Reagent; 6 uL; 5000 cells/well
# 2. Incubation; 37 C for 4 hrs
# 4. Controls (17-beta-estradiol); 23 nL
# - Dose response, start 1uM, 1:3 dilutions with duplicates
# - Two columns with 20 and 0.5 nM (final) concentration.
# 5. Incubation; 37 C for 18 hrs
# 6. Detection reagent; 1 uL of CCF4-dye
# 7. Incubation; RT for 2 hrs
# 8. Detection; Fluorescence; Envision plate reader or Acumen plate reader
# Estrogen receptor (Homo sapiens), sequence (P03372 whole entry, looked up): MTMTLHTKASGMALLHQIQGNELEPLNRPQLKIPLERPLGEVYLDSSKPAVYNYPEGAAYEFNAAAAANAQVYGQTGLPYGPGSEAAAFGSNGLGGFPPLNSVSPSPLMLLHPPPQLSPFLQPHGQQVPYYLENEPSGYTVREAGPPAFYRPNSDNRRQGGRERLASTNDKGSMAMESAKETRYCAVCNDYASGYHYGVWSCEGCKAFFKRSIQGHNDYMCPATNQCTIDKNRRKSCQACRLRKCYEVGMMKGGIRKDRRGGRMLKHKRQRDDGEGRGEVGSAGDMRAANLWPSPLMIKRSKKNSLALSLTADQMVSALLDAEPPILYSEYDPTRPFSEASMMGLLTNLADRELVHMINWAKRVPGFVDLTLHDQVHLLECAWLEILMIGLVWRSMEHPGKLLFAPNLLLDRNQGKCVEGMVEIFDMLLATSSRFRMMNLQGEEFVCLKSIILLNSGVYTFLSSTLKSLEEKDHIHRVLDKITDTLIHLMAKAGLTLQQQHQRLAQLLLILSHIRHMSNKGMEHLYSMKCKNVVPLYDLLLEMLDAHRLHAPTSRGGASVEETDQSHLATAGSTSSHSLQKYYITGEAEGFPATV
row,Compound,Potency
1,N#Cc1nn(-c2c(Cl)cc(C(F)(F)F)cc2Cl)c(N)c1S(=O)C(F)(F)F (stereo not drawn),inactive
2,CNC(=O)Oc1cccc2ccccc12,inactive
3,CCNc1nc(Cl)nc(NCC)n1,inactive
4,COP(=S)(OC)Oc1ccc(Sc2ccc(OP(=S)(OC)OC)cc2)cc1,inactive
5,CC[n+]1c(-c2ccccc2)c2cc(N)ccc2c2ccc(N)cc21,inactive
6,C[C@H]1C(=O)O[C@@H]2CCN3CC=C(COC(=O)[C@](C)(O)[C@]1(C)O)[C@H]23,inactive
7,O=C(CCl)c1ccc(Cl)cc1Cl,inactive
8,COP(=O)(OC)OC=C(Cl)Cl,inactive
9,O=C(NC(=O)c1c(F)cccc1F)Nc1cc(Cl)c(OC(F)(F)C(F)C(F)(F)F)cc1Cl (stereo not drawn),inactive
10,Cc1ccc(N=CN(C)C=Nc2ccc(C)cc2C)c(C)c1,inactive
11,CN(C)C(=S)SSC(=S)N(C)C,inactive
12,CCC(=O)O[C@H]1CC[C@H]2[C@@H]3CCC4=CC(=O)CC[C@]4(C)[C@H]3CC[C@]12C,2.82 µM (active)
13,Oc1c(Br)cc(Br)cc1Br,inactive
